{
  "source": "PubChem BioAssay (NCATS)",
  "note": "Records with an inconclusive call do not appear. Values without a mark were called inactive. Active and inactive are the calls of the source. Calls come from the whole dose curve; as a rule, active = well fitted curve in the direction sought with a large enough effect in the signal ratio, with a control signal flat (not every such curve was filed as active); inconclusive = small, poorly fitted or top-dose-only effect, or effect the other way, or a change in a side signal; inactive = no such curve, though single readings can be large or run the other way; the % refers to the signal ratio.",
  "data": [
    {"biological_target": "Tyrosine-protein phosphatase non-receptor type substrate 1 (Homo sapiens) + Leukocyte surface antigen CD47 (Homo sapiens) (UniProt P78324+Q08722)", "sequence (P78324 whole entry, looked up)": "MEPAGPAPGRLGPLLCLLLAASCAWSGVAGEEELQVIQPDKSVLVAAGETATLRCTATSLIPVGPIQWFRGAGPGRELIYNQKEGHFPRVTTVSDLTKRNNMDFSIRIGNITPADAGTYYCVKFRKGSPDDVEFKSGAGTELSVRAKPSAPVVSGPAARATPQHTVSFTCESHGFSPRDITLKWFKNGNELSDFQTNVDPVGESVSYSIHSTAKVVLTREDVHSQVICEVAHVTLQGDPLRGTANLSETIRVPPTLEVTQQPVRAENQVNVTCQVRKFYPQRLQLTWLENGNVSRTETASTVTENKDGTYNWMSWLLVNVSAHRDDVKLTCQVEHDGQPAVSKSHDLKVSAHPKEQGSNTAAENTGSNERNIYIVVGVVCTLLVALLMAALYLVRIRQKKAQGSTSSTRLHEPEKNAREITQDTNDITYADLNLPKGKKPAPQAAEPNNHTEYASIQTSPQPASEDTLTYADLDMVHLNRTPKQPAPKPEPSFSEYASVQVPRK", "sequence (Q08722 whole entry, looked up)": "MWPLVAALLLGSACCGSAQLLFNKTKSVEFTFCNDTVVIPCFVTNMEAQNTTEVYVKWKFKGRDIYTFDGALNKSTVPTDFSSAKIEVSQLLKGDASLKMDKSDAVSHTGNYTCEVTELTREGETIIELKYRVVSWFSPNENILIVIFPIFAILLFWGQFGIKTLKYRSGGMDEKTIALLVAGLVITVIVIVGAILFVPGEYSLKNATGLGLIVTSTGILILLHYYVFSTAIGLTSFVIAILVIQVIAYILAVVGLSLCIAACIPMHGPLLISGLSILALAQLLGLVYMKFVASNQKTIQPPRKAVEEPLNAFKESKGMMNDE", "experiment": "CD47-SIRPalpha protein protein interaction - LANCE assay qHTS validation (AID 1347057); note: 0% is about no effect", "details": "Recombinant CD47-His / biotin-SIRPalpha, TR-FRET ratio; series mostly up to 38.3 µM; activity change, negative = inhibition: at the top concentration", "from_the_text": "SIRPalpha is a myeloid cell expressed immunomodulatory receptor that binds the tumor expressed immune checkpoint CD47. Therapeutic disruption of this interaction leads to immune-mediated tumor rejection. This assay was used to quantitate CD47-SIRPalpha binding biochemically and evaluate chemical libraries for novel CD47-SIRPalpha inhibitors. To recapitulate the biological interaction of CD47 and SIRPalpha, we designed expression constructs to produce their recombinant, soluble, extracellular interaction domains. CD47 was produced with an N-terminal 6His tag. SIRPalpha was produced with an N-terminal Avi-Tag for site-specific biotin incorporation. The CD47-SIRPalpha interaction was measured by TR-FRET using affinity tag linked reagents (anti-6His-Eu donor and streptavidin-APC acceptor). SIRPalpha without biotin incorporation was used as a positive control inhibitor.\nPROTOCOL TABLE (as described by Miller, T. et al. 2019)\nSEQUENCE No. (e.g., 1, 2, 3, etc.); […] (e.g., Cells, Incubation, Reagent, etc.); VALUE and DESCRIPTION.\n1a. Reagent. 3 uL CD47-His (12.5 nM) and Anti-His Eu Donor reagent (3 nM) added to respective wells in Assay buffer; white/solid bottom high base, med bind 1536-well plates (Greiner 789075)\n1b. Reagent. 2 uL Assay buffer negative control for background fluorescence\n2. Reagent. 23 nL library compounds (7-pt, 1:4 intraplate titration series) or DMSO control transferred by Pin Tool\n3. Centrifuge. Centrifuge plate for 30 s at 1000 RPM\n4. Incubation.#Incubate reagents at room temperature for 30 min, protected from light\n5. Reagent. 2 uL SIRPalpha-biotin (100 nM) in Assay buffer\n6. Incubation.#Incubate reagents at room temperature for 30 min, protected from light\n7. Reagent. 1 uL SAV-APC (26 nM) acceptor reagent added to respective wells\n8. Centrifuge. Centrifuge plate for 30 s at 1000 RPM\n9. Incubation. Incubate reagents at room temperature for 30 min, protected from light\n10. Detector. Measure Top TR-FRET on EnVision (Eu/APC filter set); calculate ratio Ch1/Ch2\n1. Assay buffer composition.#Phosphate buffered saline (PBS; 10 mM Phosphate, 137 mM NaCl, and 2.7 mM KCl; pH 7.4), 0.05% IGEPAL CA-630\n2. 23nL of […] library compounds (7 plates) or DMSO vehicle control transferred to 9 Greiner white/solid bottom high base, TC plates in 7 interplate 1:5 titrations (see Yasgar, A. et al. 2008) with Pintool. Two of the 9 plates are DMSO-only in compound field at beginning and end of compound library-treated plates.\n10. Detector settings#Mirror = LANCE/DELFIA Dual Enh; Ex. Filter = UV2[TRF] 320; Em. Filter = APC 665; 2nd Em. Filter = Europium 615; Measurement h = 6.5; Ex. light (%) = 100; Delay = 60 us; Window t = 100 us; No. Seq. windows = 1; Time between flashes = 2000us; No. of flashes = 100; No. of flashes for 2nd detector = 100; Calculation: \"Ratio Ch1/Ch2\"", "units": {"activity change, negative = inhibition": "%"}, "values": [
      {"compound": "CC(C)(C)c1onc(OCP(=O)(O)O)c1CC(N)C(=O)O", "note": "(stereo not given)", "activity change, negative = inhibition": 0.63},
      {"compound": "CN1CCN(C2Cc3ccccc3Sc3ccc(Cl)cc32)CC1", "note": "(stereo not given)", "activity change, negative = inhibition": 1.41},
      {"compound": "CSc1ccc2c(c1)C(N1CCN(C)CC1)Cc1ccccc1S2", "note": "(stereo not given)", "activity change, negative = inhibition": -0.572},
      {"compound": "CCCCN(CCCC)CC(O)c1cc(Cl)cc2c1-c1ccc(Cl)cc1/C2=C/c1ccc(Cl)cc1", "note": "(stereo not given)", "activity change, negative = inhibition": 1.53},
      {"compound": "C[C@](N)(Cc1ccc(O)cc1)C(=O)O", "activity change, negative = inhibition": 1.19},
      {"compound": "CCCn1cnc2c1c(=O)n(CCCCC(C)=O)c(=O)n2C", "activity change, negative = inhibition": 0.396},
      {"compound": "C#CCN(C)Cc1ccccc1", "activity change, negative = inhibition": -0.292},
      {"compound": "N=c1c[n+](N2CCOCC2)[n-]o1", "activity change, negative = inhibition": -0.434},
      {"compound": "CCCCc1ncc(/C=C(\\Cc2cccs2)C(=O)O)n1Cc1ccc(C(=O)O)cc1", "activity change, negative = inhibition": 0.967},
      {"compound": "CNCC(O)c1ccc(O)c(O)c1", "note": "(stereo not given)", "activity change, negative = inhibition": 1.45},
      {"compound": "CC(C)C(=O)c1c(C(C)C)nn2ccccc12", "activity change, negative = inhibition": 0.0496},
      {"compound": "COC(=O)C1=C(C)NC(C)=C(C(=O)OC)C1c1ccccc1[N+](=O)[O-]", "activity change, negative = inhibition": -1.27},
      {"compound": "C[C@]12CC[C@@H]3c4ccc(O)cc4CC[C@H]3[C@@H]1CCC2=O", "activity change, negative = inhibition": 0.366},
      {"compound": "CC(C(O)c1ccc(O)cc1)N1CCC(Cc2ccccc2)CC1", "note": "(stereo not given)", "activity change, negative = inhibition": 2.38},
      {"compound": "C[C@]12C[C@H](O)[C@H]3[C@@H](CCC4=CC(=O)CC[C@@]43C)[C@@H]1CC[C@@H]2C(=O)CO", "activity change, negative = inhibition": -1.25},
      {"compound": "CC(C)(C)[C@]1(O)CCN2C[C@H]3c4ccccc4CCc4cccc(c43)[C@@H]2C1", "outcome": "inactive"},
      {"compound": "O=C1NC(=O)[C@@]2(CCOc3ccc(F)cc32)N1", "activity change, negative = inhibition": 0.608},
      {"compound": "CC(=O)OCC(=O)[C@@]1(O)CC[C@H]2[C@@H]3CCC4=CC(=O)CC[C@]4(C)[C@H]3C(=O)C[C@@]21C", "activity change, negative = inhibition": 2.74},
      {"compound": "CN(C)CCCN1c2ccccc2CCc2ccccc21", "activity change, negative = inhibition": -0.264},
      {"compound": "C[C@H](NC(CCc1ccccc1)C(=O)O)C(=O)N1CCC[C@H]1C(=O)O", "note": "(stereo not given in full)", "activity change, negative = inhibition": 1.76},
      {"compound": "C[C@H]1O[C@@H](n2cc(F)c(=O)[nH]c2=O)[C@H](O)[C@@H]1O", "activity change, negative = inhibition": -0.0329},
      {"compound": "CC(C)c1c(C(=O)Nc2ccccc2)c(-c2ccccc2)c(-c2ccc(F)cc2)n1CC[C@@H](O)C[C@@H](O)CC(=O)O", "activity change, negative = inhibition": 0.528},
      {"compound": "COCCOC(=O)C1=C(C)NC(C)=C(C(=O)OC/C=C/c2ccccc2)C1c1cccc([N+](=O)[O-])c1", "note": "(stereo not given)", "activity change, negative = inhibition": 1.27},
      {"compound": "CNCCCC1c2ccccc2C=Cc2ccccc21", "activity change, negative = inhibition": 1.91},
      {"compound": "NC(=O)c1ncn([C@@H]2O[C@H](CO)[C@@H](O)[C@H]2O)n1", "activity change, negative = inhibition": 0.967},
      {"compound": "CN(C)CCCN1c2ccccc2Sc2ccc(Cl)cc21", "activity change, negative = inhibition": 0.704},
      {"compound": "CC1=C(/C=C/C(C)=C/C=C/C(C)=C/C(=O)O)C(C)(C)CCC1", "activity change, negative = inhibition": 0.388},
      {"compound": "CN(C)CCOC(C)(c1ccccc1)c1ccccn1", "note": "(stereo not given)", "activity change, negative = inhibition": 1.54},
      {"compound": "CCN(CC)CCOC(=O)C1(C2CCCCC2)CCCCC1", "activity change, negative = inhibition": 0.352},
      {"compound": "CCN(CC)C(C)CN1c2ccccc2Sc2ccccc21", "note": "(stereo not given)", "activity change, negative = inhibition": -0.132},
      {"compound": "NC1[C@H]2CN(c3nc4c(cc3F)c(=O)c(C(=O)O)cn4-c3ccc(F)cc3F)C[C@@H]12", "note": "(stereo not given in full)", "activity change, negative = inhibition": -0.67},
      {"compound": "CN(C)CCC=C1c2ccccc2CCc2ccccc21", "activity change, negative = inhibition": 1.79},
      {"compound": "CC1=C(CC(=O)O)c2cc(F)ccc2/C1=C\\c1ccc(S(C)(=O)=O)cc1", "activity change, negative = inhibition": 1.23},
      {"compound": "CC[C@H]1CN2CCc3cc(OC)c(OC)cc3[C@@H]2C[C@@H]1C[C@H]1NCCc2cc(OC)c(OC)cc21", "activity change, negative = inhibition": 0.528},
      {"compound": "CN1CCC[C@@H]1Cc1c[nH]c2ccc(CCS(=O)(=O)c3ccccc3)cc12", "activity change, negative = inhibition": 1.38},
      {"compound": "Cc1cc(N)c2ccccc2[n+]1CCCCCCCCCC[n+]1c(C)cc(N)c2ccccc21", "activity change, negative = inhibition": -0.572},
      {"compound": "OCc1cc(C(O)CNCCCCCCOCCCCc2ccccc2)ccc1O", "note": "(stereo not given)", "activity change, negative = inhibition": 1.54},
      {"compound": "Nc1ncnc2c1ncn2[C@@H]1O[C@H](CO)[C@@H](O)[C@H]1O", "activity change, negative = inhibition": 1.23},
      {"compound": "Nc1cc(=O)[nH]c(N)n1", "activity change, negative = inhibition": 1.09},
      {"compound": "COc1ccc(Cl)cc1C(=O)NCCc1ccc(S(=O)(=O)NC(=O)NC2CCCCC2)cc1", "activity change, negative = inhibition": 0.88}
    ]}
  ]
}
